VDR inh: vitamin D3 receptor (human) inhibition. P11473. AID 504847. VDR-SRC2-3 peptide fluorescence polarization, 2 h. Potency, µM, usual class: inhibitors. actives 0.93% (n = 400,000)
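FP read-out; VDR + SRC2-3 coactivator peptide; 23 nl compound by pintool; 2 h RT incubation; reagents held at 4 deg C, protected from light.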
DT40 TDP1 CPT: growth inhibition of DT40 Tdp1-/-;hTDP1 cells with camptothecin (screen for TDP1 inhibitors); Potency, µM (top dose mostly 46.2 µM), usual class: inhibitors; chicken DT40 Tdp1-/-;hTDP1 cells + 20 nM CPT, ATP luminescence, 48 h; AID 686979; actives 12% (n = 420,000); also: nearly all actives have a fitted effect of over 55% in size
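Cell growth measured by CellTiter-Glo luminescence after a minimum 48 h, 37 C compound exposure with 20 nM CPT in Tdp1-knockout DT40 cells stably expressing hTDP1, seeded 400/well; qHTS titration format.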
PLK1 PBD block: inhibitors of human PLK1 polo-box domain binding | Plk1 PBD binding of FITC phosphopeptide, fluorescence polarization | actives 2.8% (n = 360,000) | Potency, µM, most hits filed as inhibitors | AID 720504; also: series mostly up to about 57 µM; nearly all actives have a fitted effect of over 65% in size
Target sequence (P53350 whole entry, looked up, the tested form may be a part): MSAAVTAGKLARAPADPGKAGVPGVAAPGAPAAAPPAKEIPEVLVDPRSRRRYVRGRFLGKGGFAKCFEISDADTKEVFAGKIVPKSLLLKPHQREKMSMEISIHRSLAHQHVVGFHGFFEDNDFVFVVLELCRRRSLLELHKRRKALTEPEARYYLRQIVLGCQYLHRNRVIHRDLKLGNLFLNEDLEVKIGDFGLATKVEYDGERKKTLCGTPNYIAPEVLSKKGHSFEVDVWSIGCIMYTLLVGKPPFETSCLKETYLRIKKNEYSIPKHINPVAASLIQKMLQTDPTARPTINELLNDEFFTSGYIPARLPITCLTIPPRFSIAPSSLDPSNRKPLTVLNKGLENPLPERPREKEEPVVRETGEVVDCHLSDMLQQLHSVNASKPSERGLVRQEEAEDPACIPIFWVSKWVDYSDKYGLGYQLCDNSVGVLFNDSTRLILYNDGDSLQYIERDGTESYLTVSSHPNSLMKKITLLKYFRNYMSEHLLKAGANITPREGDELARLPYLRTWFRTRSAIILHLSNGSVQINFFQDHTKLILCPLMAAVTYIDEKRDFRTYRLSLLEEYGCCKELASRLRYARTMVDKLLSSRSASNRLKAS
GCN5L2 inh: GCN5L2 (KAT2A) acetyltransferase inhibition; GCN5L2 HAT assay, ThioGlo1 CoA-SH fluorescence; Potency, µM (doses to about 58.9 µM), most hits filed as inhibitors; actives 0.21% (n = 390,000); AID 504327
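Free CoA generated was detected with ThioGlo1 (50uM) fluorescence at Ex340nm/Em540nm, read immediately and after 20 min at room temperature. Enzyme, 20 nM in HEPES pH 7.5 buffer, saw compounds 15 min before adding 75uM H3(1-25) peptide and 70uM acetyl-CoA.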
TDP1 inh: blocks human tyrosyl-DNA phosphodiesterase 1. Q9NUW8. recombinant TDP1, AlphaScreen DNA substrate cleavage. Potency, µM (titrated, usually from 130 µM), usual class: inhibitors. actives 0.28% (n = 350,000). AID 485290; also: nearly all actives have a fitted effect of over 40% in size
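AlphaScreen read-out: signal falls as enzyme removes the 3' tyrosine-FITC from a 5'-biotinylated DNA oligo (15 nM, 5 min, RT). Enzyme was E. coli-made recombinant Tdp1 at 1 nM, exposed to compound for 15 min beforehand; beads 10 ug/ml, 10 min.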
DT40 TDP1 no CPT: qHTS for Inhibitors of human tyrosyl-DNA phosphodiesterase 1 (TDP1): qHTS in cells in absence of CPT; Potency, µM (titrated, usually from 46.2 µM), actives largely listed as inhibitors; DT40 Tdp1-/- hTDP1 cells, no CPT, ATP luminescence, 48 h; actives 15% (n = 420,000); also: nearly all actives have a fitted effect of over 55% in size
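Seeded 400 DT40-hTDP1 cells/well (vehicle DMSO, no 20 nM CPT); pinned compounds; ≥48 hr at 37 °C; CellTiter-Glo luminescence as viability measure.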
Of the large screens only hits and unclear results are named; the others gave an inactive call; ! = a repeat was not active. In the library only some 18% were active in any assay of this set; here they are far more common. Calls follow the shape of the dose curve; as a rule, active = well fitted curve in the direction sought with a large enough effect; inconclusive = small, poorly fitted or top-dose-only effect, or another doubt; inactive = no such curve, though single readings can be large; an effect the other way counts as inactive or inconclusive.

CCOC(=O)c1ccc(N2C(=O)c3n[nH]c(-c4cccs4)c3C2c2ccc(C(C)C)cc2)cc1 (centres undefined)	DT40 TDP1 CPT inconclusive, DT40 TDP1 no CPT 16µM (no result: PLK1 PBD block)
O=C(Nc1ccc(F)c(Cl)c1)c1cc(C2CCCCN2C(=O)c2cccs2)on1 (centres undefined)	DT40 TDP1 CPT 16µM, DT40 TDP1 no CPT 7.3µM (no result: VDR inh, GCN5L2 inh, TDP1 inh)
Cc1cccc2sc(N(CCCN(C)C)C(=O)CN3C(=O)c4ccccc4C3=O)nc12	DT40 TDP1 CPT inconclusive, DT40 TDP1 no CPT inconclusive
O=S(=O)(NC1CCCCC1)c1cccc(-c2nnc(-c3ccccc3)o2)c1	DT40 TDP1 CPT inconclusive, DT40 TDP1 no CPT 15µM
CCC1C(=O)NCCN1Cc1ccc2c(c1)CN(Cc1cc(OC)ccc1OC)CCO2 (centres undefined)	DT40 TDP1 no CPT inconclusive (no result: VDR inh, PLK1 PBD block, GCN5L2 inh, TDP1 inh)
COc1ccc(C2C(C#N)=C(N)Oc3c2ccc2cccnc32)cc1OC (centres undefined)	DT40 TDP1 CPT 3.3µM, DT40 TDP1 no CPT 2.6µM
C=CCONC(=O)c1cc(OCC(F)(F)F)ccc1OCC(F)(F)F	none
Cc1ccc(C(=O)Nc2ccccc2Oc2ccccc2)cc1[N+](=O)[O-]	DT40 TDP1 CPT inconclusive, DT40 TDP1 no CPT inconclusive
Cc1nn(Cc2c(F)c(F)c(F)c(F)c2F)c(C)c1NC(=O)c1c([N+](=O)[O-])cnn1C	DT40 TDP1 CPT 13µM, DT40 TDP1 no CPT 12µM
CN(C)C(=O)CSc1nnc(-c2cccnc2)n1-c1ccccc1	none
Cn1cc(C2NC(=O)c3ccccc3N2)c2ccccc21 (centres undefined)	DT40 TDP1 CPT 1.2µM, DT40 TDP1 no CPT 1.6µM (no result: GCN5L2 inh, TDP1 inh)
CC(/C=N/NC(=O)c1cc(C(C)C)[nH]n1)=C\c1ccccc1	DT40 TDP1 CPT inconclusive, PLK1 PBD block 29.9µM, DT40 TDP1 no CPT inconclusive
CSc1cccc(NC(=O)c2ccc(NC3=NC4CS(=O)(=O)CC4S3)cc2)c1 (centres undefined)	none (no result: TDP1 inh)
Cc1c[nH]c(=O)n(CCCN2CCN(c3ccccc3OCC(F)(F)F)CC2)c1=O	DT40 TDP1 no CPT inconclusive (no result: PLK1 PBD block)
O=C(NC1CCN(S(=O)(=O)c2ccccc2C(F)(F)F)CC1)c1ccco1	none (no result: TDP1 inh)
CC1Cc2cc(S(=O)(=O)N3CCC(C(=O)NCc4ccco4)CC3)ccc2N1C(=O)C1CCC1 (centres undefined)	DT40 TDP1 CPT inconclusive, DT40 TDP1 no CPT 23µM
CCSc1nc(C)cc(C)c1S(=O)(=O)c1ccccc1C	DT40 TDP1 CPT inconclusive, DT40 TDP1 no CPT 20.6µM
CCCC(=O)NC(c1cccc([N+](=O)[O-])c1)c1ccc2cccnc2c1O (centres undefined)	DT40 TDP1 CPT 12µM, DT40 TDP1 no CPT 2.9µM (no result: VDR inh, GCN5L2 inh, TDP1 inh)
Cc1cccc(NC(=O)CCC(=O)OCC(=O)c2ccc(Oc3ccc([N+](=O)[O-])cc3)cc2)c1	VDR inh inconclusive, DT40 TDP1 CPT 21µM, PLK1 PBD block 11µM, DT40 TDP1 no CPT inconclusive
Cc1ccc(NC(=O)CSc2ccc(Br)cc2)cc1S(=O)(=O)N1CCOCC1	DT40 TDP1 CPT 18.4µM, PLK1 PBD block 11.9µM, DT40 TDP1 no CPT 25.9µM (no result: TDP1 inh)
O=C(CSc1nc(-c2ccccc2)cc(=O)[nH]1)N1CCc2ccccc21	VDR inh inconclusive, DT40 TDP1 CPT 21µM, PLK1 PBD block 3µM, DT40 TDP1 no CPT 16µM
Cc1ncc2c(c1CNS(=O)(=O)N(C)C)CCN(C(=O)c1c(F)cccc1F)C2	none (no result: VDR inh, PLK1 PBD block, GCN5L2 inh, TDP1 inh)
CCOc1cc(C(N)=O)cc(OCC)c1OCC	none
Cc1nc(-n2[nH]c3c(c2=O)CCCC3)[nH]c(=O)c1Cc1ccccc1	DT40 TDP1 CPT 2.9µM, DT40 TDP1 no CPT 3.3µM
CC(/C=N/NC(=O)c1ccc(Br)cc1)=C\c1ccccc1	none (no result: TDP1 inh)
COc1ccc(CCNC(=O)Cc2c(C)c3cc4c(C)coc4c(C)c3oc2=O)cc1	DT40 TDP1 no CPT inconclusive (no result: PLK1 PBD block)
